ELG1 DNA repair: qHTS screen for small molecules that inhibit ELG1-dependent DNA repair in human embryonic kidney (HEK293T) cells expressing luciferase-tagged ELG1. Potency, µM (titrated, usually from 46.1 µM), hits mostly inhibitors. HEK293T ELG1-luciferase reporter, luminescence, 16 h; DNA damage induced by 5-fluorouridine. AID 504467, 2011. 2.3% of 330,000 active; also: nearly all actives have a fitted effect of over 55% in size
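Luminescence from the luciferase reporter, measured 30 min after ONE-Glo reagent at room temperature, was the read-out. Beforehand, 2,000 cells per well were exposed for 16 hr at 37 °C to 5-fluorouridine together with compound or vehicle.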
IL-1B inflam inh: qHTS for Inhibitors of Inflammasome Signaling: IL-1-beta AlphaLISA Primary Screen; THP-1 LPS/ATP IL-1B secretion, AlphaLISA, 16 h; hits give low values; activity change, % at 57.5 µM; 4.7% of 360,000 active; AID 743279, 2014; in the data active = activity change below about -50%; inconclusive = mostly about -30% to -49%
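THP-1 cells pretreated 1 hr with compounds (up to 57.5 uM final), then stimulated with LPS (250 ng/mL final) plus ATP (1.25 mM final); secreted IL-1B measured by AlphaLISA after 16 hr, decreased signal indicating inhibition.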
VP16 counter: VP16 counterscreen qHTS for inhibitors of ROR gamma transcriptional activity; 3.5% of 310,000 active; Potency, µM (top dose mostly 53.6 µM), most hits filed as inhibitors; Drosophila S2 Gal4-VP16 UAS-luciferase, luminescence, 20 h;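 also: Gal4-VP16 expression switched on by copper sulfate through the metallothionein promoter; nearly all actives have a fitted effect of over 50% in size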
DT40 TDP1 CPT: qHTS for Inhibitors of human tyrosyl-DNA phosphodiesterase 1 (TDP1): qHTS in cells in presence of CPT; chicken DT40 Tdp1-/-;hTDP1 cells + 20 nM CPT, ATP luminescence, 48 h; Potency, µM (series often up to 46.2 µM), usual class: inhibitors; 12% of 420,000 active; also: nearly all actives have a fitted effect of over 55% in size
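Chicken DT40 Tdp1-/- cells complemented with human TDP1, 400 cells/well, exposed to compounds plus 20 nM camptothecin for at least 48 h at 37 C; viability read as ATP content by CellTiter-Glo luminescence.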
DT40 TDP1 no CPT: qHTS for Inhibitors of human tyrosyl-DNA phosphodiesterase 1 (TDP1): qHTS in cells in absence of CPT; DT40 Tdp1-/- hTDP1 cells, no CPT, ATP luminescence, 48 h; Potency, µM (titrated, usually from 46.2 µM), usual class: inhibitors; 15% of 420,000 active; AID 686978, 2013; also: nearly all actives have a fitted effect of over 55% in size
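Chicken DT40 Tdp1-/- cells stably complemented with human TDP1 were seeded at 400 cells/well with DMSO in place of 20 nM camptothecin. After compound pinning, cells grew at least 48 hr at 37 °C; viability read by CellTiter-Glo luminescence.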
RORg inh: qHTS for inhibitors of ROR gamma transcriptional activity; Nuclear receptor ROR-gamma (Mus musculus), P51450; Drosophila S2 Gal4-RORgamma UAS-luciferase reporter, 20 h; Potency, µM (series often up to 53.6 µM), hits mostly inhibitors; 5.4% of 310,000 active; AID 2551, 2010; also: nearly all actives have a fitted effect of over 60% in size
Target sequence (P51450 whole entry, looked up, the tested form may be a part): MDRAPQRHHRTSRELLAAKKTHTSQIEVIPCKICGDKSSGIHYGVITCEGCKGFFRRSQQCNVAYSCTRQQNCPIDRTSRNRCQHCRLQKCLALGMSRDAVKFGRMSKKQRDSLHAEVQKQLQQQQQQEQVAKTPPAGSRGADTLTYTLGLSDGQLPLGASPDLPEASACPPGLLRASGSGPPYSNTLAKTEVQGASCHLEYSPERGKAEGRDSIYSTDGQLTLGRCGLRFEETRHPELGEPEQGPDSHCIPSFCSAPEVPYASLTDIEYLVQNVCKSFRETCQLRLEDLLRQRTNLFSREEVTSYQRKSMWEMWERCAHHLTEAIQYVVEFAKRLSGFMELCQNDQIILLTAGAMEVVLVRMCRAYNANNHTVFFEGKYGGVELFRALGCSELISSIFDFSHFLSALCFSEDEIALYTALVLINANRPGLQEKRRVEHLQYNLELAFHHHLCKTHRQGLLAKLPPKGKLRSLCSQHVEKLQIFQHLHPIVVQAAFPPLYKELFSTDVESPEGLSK
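Drosophila Schneider cells stably carrying a metallothionein-driven Gal4 DBD–ROR gamma fusion and a UAS-Photinus luciferase reporter were exposed to compound for 1 hr, then induced with copper sulfate (700 uM final) for 20 hr at ambient temperature before luminescence reading.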
A number is an active result. Most compounds without a hit are left out; they make up all but 21% or so of the library. Unless noted, calls follow the shape of the dose curve; as a rule, active = well fitted curve in the direction sought with a large enough effect; inconclusive = small, poorly fitted or top-dose-only effect, or another doubt; inactive = no such curve, though single readings can be large; an effect the other way counts as inactive or inconclusive.

For CCOC(=O)c1ccc(NC(=S)N(CCCN2CCCC(C)C2)Cc2cccs2)cc1 (stereo not drawn) the results were ELG1 DNA repair inconclusive, IL-1B inflam inh -81, VP16 counter inactive, DT40 TDP1 CPT inconclusive, DT40 TDP1 no CPT 26µM and RORg inh inconclusive.
`COc1ccc(-n2cc3ccc([N+](=O)[O-])cc3n2)cc1` gave ELG1 DNA repair inconclusive, IL-1B inflam inh inactive, VP16 counter inactive, DT40 TDP1 CPT inconclusive, DT40 TDP1 no CPT 29µM and RORg inh inactive.
For O=C(O)c1cc(-c2ccc(Br)s2)nc2ccccc12 the results were ELG1 DNA repair inconclusive, IL-1B inflam inh inactive, VP16 counter inactive, DT40 TDP1 CPT inactive, DT40 TDP1 no CPT inactive and RORg inh inactive.
CCCC(=O)OCCNc1cc(SCCC(=O)OC)c2nonc2c1[N+](=O)[O-] was read as ELG1 DNA repair inactive, IL-1B inflam inh -86, VP16 counter inconclusive, DT40 TDP1 CPT 16µM, DT40 TDP1 no CPT inconclusive and RORg inh inactive.
For COc1ccc(C(=O)N2CCC3(CCCN(c4cccc(-c5ccccc5)c4)C3)CC2)cc1 the results were VP16 counter inactive, DT40 TDP1 CPT inconclusive, DT40 TDP1 no CPT 20.6µM and RORg inh inactive.
For CC1=CC(C)(C)n2c(O)c(N=N)c3c(C)c(C)cc1c32 the results were ELG1 DNA repair inactive, IL-1B inflam inh inactive, VP16 counter inactive, DT40 TDP1 CPT inactive, DT40 TDP1 no CPT inconclusive and RORg inh inactive.
`CC(=O)Oc1ccc(/C=C2/SC(=S)N(Cc3ccccc3)C2=O)cc1` gave ELG1 DNA repair inactive, IL-1B inflam inh inactive, VP16 counter inactive, DT40 TDP1 CPT inactive, DT40 TDP1 no CPT inactive and RORg inh inactive.
Screening CN(Cc1ccccc1)c1ccc(-c2nc(-c3ccccn3)no2)cc1[N+](=O)[O-] returned DT40 TDP1 CPT inconclusive and DT40 TDP1 no CPT 18µM.
Screening CC1=C(C(=O)OCc2ccc3c(c2)OCO3)C(c2ccc(O)c([N+](=O)[O-])c2)NC(=O)N1 (stereo not drawn) returned ELG1 DNA repair 9.2µM, IL-1B inflam inh inactive, VP16 counter inactive, DT40 TDP1 CPT inactive, DT40 TDP1 no CPT inconclusive and RORg inh inactive.
Screening C/C(=N/NC(=O)c1ccccn1)c1ccc(O)cc1 returned ELG1 DNA repair inconclusive, IL-1B inflam inh inactive, VP16 counter inactive, DT40 TDP1 CPT inactive, DT40 TDP1 no CPT inactive and RORg inh inactive.
For O=C(O)CCC(=O)Nc1cccc(-c2nc3ccccc3o2)c1 the results were ELG1 DNA repair inactive, IL-1B inflam inh inactive, VP16 counter inactive, DT40 TDP1 CPT inactive, DT40 TDP1 no CPT inactive and RORg inh inactive.
For Cc1ccc(Cn2cc(CN3CC(N4CCSCC4)CS3(=O)=O)nn2)cc1 (stereo not drawn) the results were IL-1B inflam inh inactive, DT40 TDP1 CPT inactive and DT40 TDP1 no CPT inactive.
Screening Cn1c(N2CCOCC2)c(/C=N/OC(=O)c2ccc(F)cc2)c2ccccc21 returned ELG1 DNA repair inconclusive, IL-1B inflam inh inactive, VP16 counter 2.2µM, DT40 TDP1 CPT 3.7µM, DT40 TDP1 no CPT 2.9µM and RORg inh 0.63µM.
CCSc1nnc(NC(=O)Cc2ccc(OC)c(S(=O)(=O)N3CCOCC3)c2)s1 was read as ELG1 DNA repair inactive, IL-1B inflam inh inactive, VP16 counter inactive, DT40 TDP1 CPT inactive, DT40 TDP1 no CPT inactive and RORg inh inactive.
Screening COc1ccc(N2CCN(S(=O)(=O)c3cn(C)cn3)CC2)cc1 returned ELG1 DNA repair inactive, IL-1B inflam inh inactive, VP16 counter inactive, DT40 TDP1 CPT inactive, DT40 TDP1 no CPT inactive and RORg inh inactive.
`COc1ccc(S(=O)(=O)n2nc(-c3ccco3)nc2NCc2ccc(C(C)C)cc2)cc1` gave DT40 TDP1 CPT 18µM and DT40 TDP1 no CPT 23µM.
O=C1N[C@H](Cc2ccccc2)COC(=O)[C@@H](Cc2ccc(F)cc2)CC/C=C/C[C@H]1CC(=O)N(CCO)Cc1ccccc1 was read as ELG1 DNA repair 21µM, IL-1B inflam inh inconclusive, DT40 TDP1 CPT 18µM and DT40 TDP1 no CPT inconclusive.
Screening Cc1onc(-c2c(F)cccc2Cl)c1C(=O)Nc1cccc(S(=O)(=O)NCc2ccco2)c1 returned ELG1 DNA repair inconclusive, IL-1B inflam inh inactive, VP16 counter inactive, DT40 TDP1 CPT inconclusive, DT40 TDP1 no CPT inconclusive and RORg inh inactive.
For COCCNC(=O)C(c1cccs1)N(Cc1cccs1)C(=O)Cn1nnc2ccccc21 (stereo not drawn) the results were ELG1 DNA repair inactive, IL-1B inflam inh inactive, VP16 counter inactive, DT40 TDP1 CPT inactive, DT40 TDP1 no CPT inactive and RORg inh inconclusive.
CCOC(=O)C1=C(C)N=c2sc(=Cc3ccc(OCC(=O)O)cc3)c(=O)n2C1c1ccc(Cl)cc1 (stereo not drawn) was read as IL-1B inflam inh inactive, DT40 TDP1 CPT inconclusive and DT40 TDP1 no CPT inconclusive.
For NC(=S)NN=C1Cc2cccc3cccc1c23 the results were IL-1B inflam inh inactive, DT40 TDP1 CPT inactive and DT40 TDP1 no CPT inactive.
Screening O=C(O)c1ccc(N=Nc2c(O)[nH]c3ccccc23)cc1 returned ELG1 DNA repair inconclusive, IL-1B inflam inh inactive, VP16 counter 35µM, DT40 TDP1 CPT inconclusive, DT40 TDP1 no CPT inconclusive and RORg inh inconclusive.
`CNC(=S)NNC(=O)c1cc(C(C)(C)C)nn1Cc1ccc(F)cc1` gave ELG1 DNA repair inactive, IL-1B inflam inh inactive, VP16 counter inactive, DT40 TDP1 CPT inconclusive, DT40 TDP1 no CPT 16µM and RORg inh inconclusive.
For C/C=C(\C)C(=O)OC(C)(C)[C@H]1Cc2cc3ccc(=O)oc3cc2O1 the results were ELG1 DNA repair inactive, IL-1B inflam inh inactive, VP16 counter inactive, DT40 TDP1 CPT 23.1µM, DT40 TDP1 no CPT inconclusive and RORg inh inactive.
`COc1ccc(NC(=O)C2(C)CCN2C(=O)c2ccccc2CCc2ccccc2)cc1OC` (stereo not drawn) gave IL-1B inflam inh inactive, DT40 TDP1 CPT 15µM and DT40 TDP1 no CPT 9.2µM.
Screening N#Cc1ccccc1CSc1nc2ccsc2c(=O)n1Cc1ccccn1 returned ELG1 DNA repair inconclusive, IL-1B inflam inh inactive, VP16 counter inconclusive, DT40 TDP1 CPT inconclusive, DT40 TDP1 no CPT inconclusive and RORg inh inconclusive.
`O=C(c1ccc([N+](=O)[O-])cc1Cl)N1CCN(Cc2ccccc2)CC1` gave IL-1B inflam inh inactive, DT40 TDP1 CPT inconclusive and DT40 TDP1 no CPT inactive.
For Cc1ccc(Cl)cc1-n1ncc2c(N3CCCCCC3)ncnc21 the results were DT40 TDP1 CPT 5.8µM and DT40 TDP1 no CPT 8.2µM.
Screening Cn1nc(C(=O)OCC(=O)NC2CCS(=O)(=O)C2)c2ccccc2c1=O (stereo not drawn) returned ELG1 DNA repair inactive, IL-1B inflam inh inactive, VP16 counter inactive, DT40 TDP1 CPT inactive, DT40 TDP1 no CPT inactive and RORg inh inactive.

High-throughput results as filed in PubChem.
